Screening data: PubChem, The Scripps Research Institute Molecular Screening Center
Rows were chosen to be rich in hits. Some 4.1% of all compounds tested hit in one or more screens of this group.
DAX1 inh-1 = DAX1 (NR0B1) inhibitors, primary screen, cell-based, HEK293, Gal4-DAX1, luciferase luminescence; AID 504766, 2011; inhibition, % at 6.75 µM; HEK293 Gal4-DAX1 luciferase reporter; 0.99% of 340,000 active;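 active = inhibition above the mean over all tested compounds plus 3 SD, cut at about 4.2% in these data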;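 note: inhibition shows as a rise in luminescence from relieved DAX1 repression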
Target sequence (P51843 207-470 limits assumed): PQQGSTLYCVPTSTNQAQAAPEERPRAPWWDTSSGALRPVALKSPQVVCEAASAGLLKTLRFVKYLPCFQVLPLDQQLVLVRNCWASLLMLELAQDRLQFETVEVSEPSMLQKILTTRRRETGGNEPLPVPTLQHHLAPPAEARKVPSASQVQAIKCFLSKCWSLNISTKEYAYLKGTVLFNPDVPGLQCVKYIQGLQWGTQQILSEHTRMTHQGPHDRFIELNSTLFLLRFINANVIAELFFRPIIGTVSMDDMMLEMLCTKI
DAX1 inh-2 = DAX1 (NR0B1) inhibitors on StAR promoter, primary screen, cell-based, luminescence, SF-1 (NR5A1), full-length DAX-1; 1.1% of 370,000 active; HEK293T StAR-luciferase reporter, SF-1/DAX-1 repression relief; inhibition, % at 6.8 µM; AID 652010, 2013;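 active = inhibition above the mean over all tested compounds plus 3 SD, cut at about 3.6% in these data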;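 note: higher inhibition means more luminescence from relief of DAX-1 repression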
ssDAF-12 act = S. stercoralis DAF-12 nuclear receptor activators, primary screen, cell-based, luminescence, HEK293, GRIP1 co-expression, lit1-tk-luc; Nuclear hormone receptor DAF-12 (Strongyloides stercoralis); HEK293 ssDAF-12/GRIP1 lit1-tk-luc reporter; % of 3 µM dafachronic acid response; activation, % at 6.8 µM; 1% of 370,000 active;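 active = activation above the mean over all tested compounds plus 3 SD, cut at about 0.9% in these data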
hcDAF12 agonist = H. contortus DAF-12 nuclear receptor activators, primary screen, cell-based, luminescence, HEK293, lit1-tk-luc reporter | HEK293 hcDAF-12 lit1-tk-luc reporter; 0% DMSO, 100% Δ7-dafachronic acid | activation, % at 6.8 µM | 1.4% of 370,000 active | AID 652067, 2013;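 active = activation above the mean of all tested compounds plus 3 SD, cut at about 5.5% in these data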
hgDAF12 agonist = H. glycines DAF-12 receptor agonists, primary screen, cell-based, luminescence, HEK293, GAL4 fusion, UAS-luciferase | Nuclear hormone receptor DAF-12 (Heterodera glycines), GAL4 fusion | HEK293 GAL4-hgDAF12 UAS-luciferase reporter, agonist luminescence; normalized to butyrate control | activation, % at 6.8 µM | 1.8% of 370,000 active | AID 687014, 2013;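 active = activation above a cutoff set at the mean of all screened compounds plus 3 SD, cut at about 10% in these data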
DAX1 inh confirm = DAX1 (NR0B1) inhibitors relieving SF-1 repression, confirmation, cell-based, luminescence, HEK293T, full-length DAX-1, SF-1 activated StAR promoter. shares compounds with DAX1 inh-2. HEK293T StAR-promoter luciferase reporter, SF-1/DAX-1 repression. inhibition, % at 6.8 µM. 87% of 2,400 active;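 active = inhibition above the average of every tested compound plus 3 SD, cut at about 3.8% in these data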
Target sequence (P51843 whole entry, looked up): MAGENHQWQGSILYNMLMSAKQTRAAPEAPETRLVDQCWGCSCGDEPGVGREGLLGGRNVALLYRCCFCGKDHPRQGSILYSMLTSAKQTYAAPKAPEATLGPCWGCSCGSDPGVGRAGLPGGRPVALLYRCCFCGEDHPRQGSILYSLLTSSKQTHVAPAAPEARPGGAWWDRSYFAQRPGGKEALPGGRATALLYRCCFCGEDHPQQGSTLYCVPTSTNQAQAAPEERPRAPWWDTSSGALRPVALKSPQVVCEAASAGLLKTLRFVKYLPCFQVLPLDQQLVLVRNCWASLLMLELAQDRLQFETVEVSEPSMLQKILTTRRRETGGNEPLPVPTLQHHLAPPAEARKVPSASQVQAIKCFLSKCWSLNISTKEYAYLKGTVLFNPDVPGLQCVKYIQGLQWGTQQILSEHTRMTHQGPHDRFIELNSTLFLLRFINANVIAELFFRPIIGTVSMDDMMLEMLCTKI
SF1 mutant ctr = StAR reporter signal changes without DAX1, counter-screen for DAX1 inhibitor project, cell-based, luminescence, AF-2 mutant SF-1, transactivation. shares compounds with DAX1 inh-2. HEK293 StAR-luciferase, SF-1 AF2 mutant. inhibition, % at 6.8 µM. 78% of 2,400 active;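 active = inhibition above the mean of all tested compounds plus 3 SD, cut at about 3% in these data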
LXRb hcDAF ctr = LXR agonists, Gal4 luciferase reporter, confirmation, counter-screen for hcDAF-12 agonist project, cell-based, luminescence, HEK293, H. contortus campaign; shares compounds with hcDAF12 agonist; HEK293 Gal4-LXR tk-luc reporter, 24 h; normalized: DMSO 0%, positive control 100%; activation, % at 6.8 µM; 3,400 tested, under 10 active;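 active = mean percent activation of the reporter above a cutoff set as the average over tested compounds plus their standard deviation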
hcDAF12 ag = H. contortus DAF-12 receptor agonists, confirmation, cell-based, luminescence, HEK293, lit1-tk-luc, triplicate; activation, % at 6.8 µM; HEK293 hcDAF-12 lit1-tk-luc reporter; % of Δ7-dafachronic acid response; 61% of 3,400 active; shares compounds with hcDAF12 agonist;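 active = mean activation across triplicate tests above the threshold derived from the earlier primary screen, cut at about 5.5% in these data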
Each line names hits and unclear results; the compound was inactive in the other large screens (follow-up assays come after a bar, where shown).

CC(=O)Nc1ccc(/C=N/Nc2nc3ccccc3s2)cc1	DAX1 inh-1 4.8, DAX1 inh-2 5.6, ssDAF-12 act 3.3, hcDAF12 agonist 18, hgDAF12 agonist 24 | DAX1 inh confirm 15 | SF1 mutant ctr 9.9 | LXRb hcDAF ctr inactive | hcDAF12 ag 22
COc1ccc(/C=C2\CC3(OC(=O)C4CCCCC4)CCCN2C3)cc1 (stereo unspecified)	none (no result: DAX1 inh-1)
CC1(NC(=O)c2ccc(C#Cc3cccc(F)c3)cn2)COC1	none (no result: DAX1 inh-1)
COc1ccc(/C=N/Nc2ncccc2[N+](=O)[O-])c(OC)c1	DAX1 inh-2 5.0 | DAX1 inh confirm 15 | SF1 mutant ctr 8.9
Fc1ccc(-c2cn3cc(C(F)(F)F)cc(Cl)c3n2)cc1	DAX1 inh-1 4.9, DAX1 inh-2 6.0, ssDAF-12 act 3.7, hcDAF12 agonist 19, hgDAF12 agonist 12 | DAX1 inh confirm 17 | SF1 mutant ctr 8.8 | LXRb hcDAF ctr inactive | hcDAF12 ag 22
COc1ccc(CN(CCN2CCOCC2)C(=O)c2cc(F)cc(F)c2)cc1OC	none (no result: DAX1 inh-1)
COc1ccc(/C=N/Nc2nc3ccccc3s2)cc1O	DAX1 inh-2 8.6, ssDAF-12 act 3.2, hcDAF12 agonist 18, hgDAF12 agonist 20 | DAX1 inh confirm 21 | SF1 mutant ctr 8.1 | LXRb hcDAF ctr inactive | hcDAF12 ag 19
O=C(CN[C@@H](Cc1c[nH]c2ccccc12)C(=O)NCCc1c[nH]c2ccccc12)NC1CCCCC1	none (no result: DAX1 inh-1, DAX1 inh-2)
COc1ccc(OCC(=O)N/N=C\c2ccco2)cc1	none
c1ccc(Cn2cc(CCOCc3ccccn3)c3ccccc32)cc1	DAX1 inh-2 4.9, ssDAF-12 act 0.9 (no result: DAX1 inh-1) | DAX1 inh confirm inactive | SF1 mutant ctr inactive
O=C(N/N=C/c1ccc2cccnc2c1)c1ccco1	DAX1 inh-2 5.0, hgDAF12 agonist 12 | DAX1 inh confirm 14 | SF1 mutant ctr 7.2
CCC1(c2ccc(Cl)cc2)NC(=S)N(c2ccc(C)c(C)c2)N1 (stereo unspecified)	none
Cn1ccc(C(=O)NC(=S)Nc2ccc([N+](=O)[O-])cc2O)n1	DAX1 inh-2 8.3 | DAX1 inh confirm 10 | SF1 mutant ctr 5.8
CCCC(=O)NNC(=O)c1ccoc1C	none
O=C(Nc1cccc(F)c1)O[C@@H]1CC[C@@]23CCCN2C(=O)CCC[C@H]3C1	none (no result: DAX1 inh-1, DAX1 inh-2)
CCOC(=O)c1c(C)oc2c1c(CN1CCN(CCO)CC1)c(O)c1ccccc12	DAX1 inh-2 4.8, ssDAF-12 act 1.1, hcDAF12 agonist 7.1 | DAX1 inh confirm 4.2 | SF1 mutant ctr 3.7 | LXRb hcDAF ctr inactive | hcDAF12 ag 6.8
COC(=O)N1CCCCC1c1cc(C(=O)Nc2ccc3c(c2)OCO3)no1 (stereo unspecified)	none (no result: DAX1 inh-1)
CN(C)CCCN(C(=O)c1ccc2ccccc2c1)c1nc2cc3c(cc2s1)OCO3	none
CC(=O)CC[C@@H]1CC[C@]2(CCCN(C(=O)c3ccccc3)C2)O1	none (no result: DAX1 inh-1)
O=C(NNC1=C(C(=O)C(F)(F)F)CCC1)c1ccc(Cl)cc1	none
CCOC(=O)Cc1c(C)c2c(C)[nH]nc2oc1=O	DAX1 inh-2 5.4 | DAX1 inh confirm inactive | SF1 mutant ctr inactive
COC(=O)CNc1c(-c2ccccn2)nc2ccc(Br)cn12	DAX1 inh-2 4.9, hcDAF12 agonist 7.8 | DAX1 inh confirm 12 | SF1 mutant ctr 6.2 | LXRb hcDAF ctr inactive | hcDAF12 ag 6.2
O=C(Nc1nc2ccccc2[nH]1)c1ccc(Br)o1	DAX1 inh-2 6.0, ssDAF-12 act 1.4, hcDAF12 agonist 10.7, hgDAF12 agonist 16.7 | DAX1 inh confirm 7.9 | SF1 mutant ctr 5.2 | LXRb hcDAF ctr inactive | hcDAF12 ag 7.4
CCCC[C@@H]1C(=O)N2N=Cc3ccccc3[C@H]2N2N=Cc3ccccc3[C@@H]12	none (no result: DAX1 inh-1)
O=C1SC(SC(=Nc2ccccc2)Nc2ccccc2)C(=O)N1c1ccccc1 (stereo unspecified)	DAX1 inh-2 5.9, hgDAF12 agonist 13.4 | DAX1 inh confirm inactive | SF1 mutant ctr inactive
CCC(C)[C@H](NC(=O)C1COC(O)([C@H](Cc2ccccc2)NC(=O)[C@@H](NC(=O)OCc2ccccc2)C(C)C)CN1C)C(=O)N[C@H](C(=O)OC)C(C)C (stereo partly specified)	none (no result: DAX1 inh-1, DAX1 inh-2)
COc1cccc(C(=O)Nc2nnc(SCC(=O)Nc3ccc(NC(C)=O)cc3)s2)c1	DAX1 inh-2 10.2, hcDAF12 agonist 5.6 | DAX1 inh confirm 9.1 | SF1 mutant ctr 6.6
c1coc(-c2nc3ccccc3s2)c1	none
Cc1ccsc1/C=N/Nc1nc2ccccc2s1	DAX1 inh-2 7.1, ssDAF-12 act 5.5, hcDAF12 agonist 21, hgDAF12 agonist 20 | DAX1 inh confirm 16 | SF1 mutant ctr 13 | LXRb hcDAF ctr inactive | hcDAF12 ag 23
COC(=O)COc1ccc2c(=O)c(-c3ccccc3)coc2c1	none
Cc1c(C(=O)Nc2nc3ccccc3[nH]2)oc2ccccc12	DAX1 inh-2 5.7, ssDAF-12 act 3.8, hcDAF12 agonist 24.2, hgDAF12 agonist 21.1 | DAX1 inh confirm 13.8 | SF1 mutant ctr 7.4 | LXRb hcDAF ctr inactive | hcDAF12 ag 13.2
c1ccc2c(c1)COc1c3cc4c(cc3nn1-2)OCO4	DAX1 inh-2 8.7, ssDAF-12 act 1.2, hcDAF12 agonist 11, hgDAF12 agonist 29 | DAX1 inh confirm 18 | SF1 mutant ctr 9.1 | LXRb hcDAF ctr inactive | hcDAF12 ag 13
COc1ccc2nc(SCC(=O)/C(C#N)=C(\C)N)[nH]c2c1	DAX1 inh-2 4.8, hcDAF12 agonist 5.8 | DAX1 inh confirm 13.8 | SF1 mutant ctr 8.8
